{
  "source": "PubChem BioAssay AID651789",
  "about": "(National Center for Advancing Translational Sciences (NCATS), 2012)",
  "note": "Results filed as inconclusive are left out. A call without a number means that no potency is given here. Calls of active or inactive are those of the source. Calls come from the whole dose curve; as a rule, active = well fitted inhibition curve with a large enough effect; inconclusive = small, poorly fitted or top-dose-only effect; inactive = no such curve, though single readings can be large or run the other way.",
  "data": [
    {"assay": "Acumen qHTS Assay for Inhibitors of the mTORC1 Signaling Pathway in WT MEF Cells: Hit Validation; note: nearly all actives have a fitted effect of over 60% in size; note: potency is the fitted concentration of half-maximal effect", "conditions": "Acumen imaging; series mostly up to 37.3 µM", "from_the_text": "The mammalian target of rapamycin (mTOR) is an intracellular serine/threonine kinase Aberrant regulation of mTOR signaling plays a causative role in a number of human diseases, including cancer, benign tumors such as lymphangioleiomyomatosis (LAM) and Tuberous Sclerosis Complex (TSC), and metabolic diseases such as diabetes and obesity. This project aims to identify inhibitors of ribosomal protein S6 (rpS6) phosphorylation. The phosphorylation of rpS6 is a key event downstream of mTOR activation. The assay uses a phospho-specific antibody of phospho-rpS6 to detect inhibitors of mTOR activation. Mutations in the Tsc1 and Tsc2 genes are the underlying genetic lesions responsible for TSC, causing constitutive activation of the mTORC1 pathway and leading to profound effects on cell metabolism. Aberrant metabolism in cancer has recently received significant attention as a target to develop therapeutic agents in the treatment of cancer.1 As Tsc2-/- cells have lost the ability to respond to energy and growth factor deprivation, these cells are unable to properly down regulate cellular biosynthetic processes in response to metabolic stress, and are thus extremely sensitive to glucose deprivation-induced death.2 A central goal of this project is to explore the unique cell survival and metabolic properties of cells with Tsc1 or Tsc2 by screening for compounds that selectively target the Tsc2-/- MEFs by screening both Tsc2-/- and WT MEF cell lines. We hope to better understand these aspects of TSC physiology in order to exploit them for therapeutic benefit.\nNIH Molecular Libraries Probe Production Centers Network [MLPCN]\nNIH Chemical Genomics Center [NCGC]\nAssay Submitter (PI): Blenis, John; Harvard University\nFor quantitative high throughput analysis of mTORC1 signaling, we developed a cell-based assay for immuno-fluorescence based detection of rpS6 phosphorylation on the Acumen Explorer that will be used a platform for the primary small molecule screen. Mouse embryonic fibroblasts (MEFs) are cultured in 1536-well plates using DMEM + 10% FBS. Twenty-four hrs after plating, test compounds (solubilized in DMSO) are delivered and incubated with the cells for 24 hrs at 37 degree Celsius. Following the incubation, media with compound is aspirated and the cells are fixed in 4% paraformaldehyde (PFA) containing PBS + 0.2% TX-100. Next, PFA is aspirated, cells are washed two times with PBS plus 0.2% TX-100 and the cells are blocked for 1 hr at room temperature (blocking buffer: LiCOR Blocking Buffer plus 0.2% TX-100). This is followed by aspiration and staining with Alexa-488 conjugated-phospho-rpS6 Ser235/236 antibody for 2 hours at room temperature (Cell Signaling Technology # 4803, 1:50 dilution in blocking buffer). Cells are washed two times with PBS plus 0.2% TX-100, and stained with 10 uM propidium iodide (PI) for 20-25 minutes for cell number measurement (1:500 dilution of Hoescht staining is also added for IN Cell imaging). The plates are scanned on the Acumen Explorer laser scanning instrument (TTP Labtech) using the 488nm laser for simultaneous excitation of the Alexa-488 and PI. […] Fluorescence emission from the PI stain is selected using a 575-640 nm band pass filter. The normalized phospho-S6 staining is calculated as the ratio of the integrated Alexa 488 intensity divided by the integrated PI intensity for the single concentration rapamycin control (7.5 nM) and DMSO columns. […] Inhibition of the pathway is defined based on the normalized phospho-S6 intensity in rapamycin treated cells. Active cells are defined as those with a normalized phospho-S6 staining above this threshold, and each treatment is reported as the % positive cells in the well, where thresholds are defined by selecting wells with the highest and lowest signal and differentiating between the % non-active and % active populations. In addition to the pathway specific phospho-S6 endpoint, the number of PI stained cells from the Acumen is recorded as a measure of cell viability. […]", "values": [
      {"compound": "CCOc1ccc(N(C(C)C(=O)Nc2cc(Cl)ccc2OC)S(C)(=O)=O)cc1", "note": "(stereo not drawn)", "Potency": "3.69 µM (active)"},
      {"compound": "CCOc1ccc(NC(=O)CSc2oc(-c3ccccc3)nc2S(=O)(=O)c2ccc(Cl)cc2)cc1", "Potency": "3.69 µM (active)"},
      {"compound": "CCN(CC)C(=O)c1ccc(NC(=O)CCn2nc(-c3ccc(C)cc3)c3ccccc3c2=O)cc1", "Potency": "inactive"},
      {"compound": "Cc1ccccc1-n1c(/C=C/c2ccccc2F)nc2ccccc2c1=O", "Potency": "inactive"},
      {"compound": "CN[C@@H]1C[C@@]2(C)O[C@@H]([C@@H]1OC)n1c3ccccc3c3c4c(c5c6ccccc6n2c5c31)C(=O)NC4", "Potency": "0.0325 µM (active)"},
      {"compound": "Cc1ccc(-n2c(/C=C/c3ccc(Br)s3)nc3ccccc3c2=O)cc1C", "Potency": "inactive"},
      {"compound": "Cc1cccc(CN2CCc3nc(N4CCN(c5ccccn5)CC4)ncc3C2)c1", "Potency": "inactive"},
      {"compound": "CCOc1ccc(CN(CCc2ccc3c(c2)OCO3)Cc2ccc(C)cc2)cc1", "Potency": "inactive"},
      {"compound": "Cc1ccccc1-n1c(/C=C/c2c(C)[nH]c3ccccc23)nc2ccccc2c1=O", "Potency": "1.85 µM (active)"},
      {"compound": "Cc1ccccc1-c1nc(CN2C(=O)CN=C(c3ccccc3)c3ccccc32)c(C)o1", "Potency": "inactive"},
      {"compound": "CCCOC(=O)c1c(C)oc2c1cc(NS(=O)(=O)c1ccc(OCC)cc1)c1ccccc12", "Potency": "0.656 µM (active)"},
      {"compound": "CCN(CC)CCSc1nc2ccccc2c(=O)n1-c1ccc(Cl)cc1", "Potency": "inactive"},
      {"compound": "O=C(Nc1ccon1)c1cccn(Cc2cccc(Cl)c2)c1=O", "Potency": "inactive"}
    ]}
  ]
}
